Results published in PubChem BioAssay (NCATS).
Several values for one entry are separate records, joined by “and”; a condition that tells them apart may be missing. Identical values can stand only once. Results filed as inconclusive are left out. Activity calls are given as the source filed them. Unless noted, calls come from the whole dose curve; as a rule, active = well fitted curve in the direction sought with a large enough effect; inconclusive = small, poorly fitted or top-dose-only effect, or another doubt; inactive = no such curve, though single readings can be large; an effect the other way counts as inactive or inconclusive.

What was measured:
[1] = Cell Viability - BJ (AID 421; calls by dose curve;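 note: potency is the fitted concentration of half-maximal effect; cells exposed to compound for 40 hours at 37 °C before readout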); conditions: BJ fibroblast viability, qHTS
Outline: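 Cytotoxicity in human BJ foreskin fibroblasts is scored as loss of cellular ATP after a 40-hour exposure, measured by luciferase luminescence. Controls are DMSO and 100 uM tamoxifen.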

[2] = Cell Viability - Jurkat (AID 426;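 active = dose-dependent loss of cell ATP signal giving a full or clear fitted curve, ranked by lower potency value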; note: potency is the fitted concentration of half-maximal effect); conditions: qHTS
Outline: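 Jurkat (clone E6-1, human T-cell leukemia) cells, 5000/well in complete medium, were exposed to compound for 40 hr at 37 °C. Viability was read as intracellular ATP by CellTiter-Glo luminescence; AC50 came from Hill fits of concentration-response data.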

[3] = Cell Viability - Hek293 (AID 427;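 active = compounds whose dose-response curve shows a full or clear partial loss of cell viability, called from curve shape rather than a numeric limit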;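 note: potency is the fitted concentration of half-maximal effect; cells exposed to compound for 40 hours at 37 °C before reading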); conditions: qHTS
Outline: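 qHTS, human embryonic kidney (adenovirus-transformed) cells; 40 hr cpd, 37 °C; CellTiter-Glo ATP luminescence. Norm: DMSO = 0, 100 uM tamoxifen = 100% inhibition. Hill-fit AC50.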

[4] = Cell Viability - HepG2 (AID 433; calls by dose curve;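 note: potency is the fitted concentration of half-maximal effect; potency for ATP loss meaning cytotoxicity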); conditions: qHTS
Outline: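 HepG2 cells, 1500 per well, treated 40 hr at 37 °C in complete medium; viability from intracellular ATP by CellTiter-Glo luminescence. Normalized to DMSO and 100 uM tamoxifen; AC50 from Hill fit of qHTS concentration-response.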

[5] = Cell Viability - SK-N-SH (AID 435; calls by dose curve;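 note: potency is the fitted concentration of half-maximal effect; compound exposure lasted 40 h at 37 °C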); conditions: SK-N-SH neuroblastoma cell viability qHTS
Outline: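 SK-N-SH neuroblastoma cells (1500/well) treated 40 h at 37 °C in complete medium; viability read as cellular ATP by CellTiter-Glo luminescence. Normalized to DMSO and 100 uM tamoxifen; AC50 from Hill fits of qHTS concentration-response.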

[6] = molecular target: Mitogen-activated protein kinase 10 (Mus musculus) (UniProt Q61831); test: JNK3 AlphaScreen Assay (AID 530; active = well fitted curve in either direction with a large enough effect, not every such curve was filed as active;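 note: kinase came from lysate of stimulated human HepG2 cells; signal reports phosphorylation of biotinylated GST-cJun 1-79 at Ser73 with 10 µM ATP; % is set by controls: 0 for no effect and ±100 for the full control effect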); conditions: JNK3 lysate, c-Jun phosphorylation; series mostly up to 57.1 µM
Outline: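 Room-temperature AlphaScreen kinase assay; pre-activated HepG2 lysate as JNK3 source, biotin-GST-cJun(1-79) substrate, 10 uM ATP, compound 15 min preincubation.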

[7] = Cell Viability - N2a (AID 540); conditions: N2a mouse neuroblastoma cell viability; at 92.2 µM (top of the series);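 note: plate controls were DMSO alone for no effect and tamoxifen control for full effect; nearly all actives have a fitted effect of over 45% in size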
Outline: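 Mouse neuroblastoma N2a cells (1500/well) were preincubated 5 hr at 37 °C, then exposed to compounds for 40 hr at 37 °C in complete medium. Viability was read as intracellular ATP by CellTiter-Glo luminescence; AC50 from Hill fits.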

[8] = Cell Viability - NIH 3T3 (AID 541); conditions: NIH 3T3 cell viability, qHTS; activity change, negative = cytotoxicity: at 92.2 µM (top of the series);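 note: plate controls were DMSO alone for no effect and tamoxifen positive control for full effect; nearly all actives have a fitted effect of over 25% in size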
Outline: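 NIH 3T3 mouse embryo fibroblasts (1000 cells/well) were plated in complete medium and treated with compound for 40 hr at 37 °C. Viability was read as intracellular ATP by CellTiter-Glo luminescence; AC50 values came from Hill-equation fits of concentration-response data.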

[9] = Cell Viability - HUV-EC-C (AID 542); conditions: HUV-EC-C endothelial cell viability, qHTS; series mostly up to 92.2 µM; note: % is set by controls: 0 for no effect and ±100 for the full control effect; nearly all actives have a fitted effect of over 35% in size
Outline: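 HUV-EC-C normal human vascular endothelial cells, 1000 cells/well, pre-incubated 5 hr at 37 °C, then exposed to compounds for 40 hr at 37 °C in complete medium. Viability measured as intracellular ATP by CellTiter-Glo luminescence; AC50 from Hill fits.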

[10] = Cell Viability - Renal Proximal Tubule (AID 545); conditions: renal proximal tubule cells viability; at 91.7 µM (top of the series), primary cells of rat origin unless noted; note: nearly all actives have a fitted effect of over 40% in size
Outline: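 Rat renal proximal tubule primary cells, 1000/well, exposed to compounds for 40 hr at 37 °C in complete medium; cellular ATP read by CellTiter-Glo luminescence. AC50 from concentration-response fitted with standard Hill equation.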

[11] = Cell Viability - Mesenchymal (AID 546); conditions: mesenchymal cells viability, qHTS; series mostly up to 91.7 µM;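 note: cells exposed to compound for 40 hours before reading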
Outline: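 AC50 values reflect the drop in intracellular ATP in a human kidney mesenchymal line derived from normal glomeruli. Treatment lasts 40 hr at 37 °C in complete medium, and the signal comes from CellTiter-Glo luminescence.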

[12] = Cellular Toxicity (caspase-3) Jurkat (AID 655); conditions: Jurkat caspase-3 activation, luminescence, DMSO = 0%, tamoxifen = 100%; at 92.2 µM (top of the series);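 note: cells exposed to compound for 16 h at 37 °C before reading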
Outline: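 Jurkat cells (5000/well) in complete medium exposed 16 h at 37 C; caspase-3/7 activity read by Caspase-Glo luminescence after 20 min at room temperature. Normalized to DMSO and 100 uM tamoxifen; AC50 from Hill fits.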

[13] = Cellular Toxicity (caspase-3) HUV-EC-C (AID 656); conditions: HUV-EC-C cells, caspase-3 activation (apoptosis), vehicle = 0, 100 µM tamoxifen = 100%; series mostly up to 92.2 µM
Outline: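 HUV-EC-C cells (1000/well) in complete medium, compound-treated 16 h at 37 °C; caspase-3/7 activity read by Caspase-Glo 3/7 luminescence. Normalized to DMSO (basal) and 100 uM tamoxifen (100%); AC50 from Hill-equation concentration-response fits.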

[14] = Cellular Toxicity (caspase-3) SHSY5Y (AID 657); conditions: SH-SY5Y caspase-3 activation, DMSO zero, 10 µM staurosporine = 100%; series mostly up to 91.7 µM
Outline: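 SH-SY5Y human neuroblastoma cells, 1500/well, exposed to compound for 16 hours at 37 °C in complete medium. Caspase-3/7 activity read by Caspase-Glo luminescence after 1 hr at room temperature, normalized to DMSO and 10 uM staurosporine; AC50 from Hill fit.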

[15] = Cellular Toxicity (caspase-3) Renal Proximal Tubule (AID 667); conditions: renal proximal tubule cells; at 91.7 µM (top of the series), primary cells freshly taken from rat, solvent-only wells 0%, staurosporine 100% unless noted;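 note: cells exposed to compound for 16 hours at 37 °C before detection; 0% = DMSO basal and 100% = 10 µM staurosporine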
Outline: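 Freshly isolated primary rat kidney proximal tubule cells, 1000/well, treated 16 hr at 37 °C, then Caspase-Glo 3/7 luminescence after 1 hr. Normalized to DMSO and 10 uM staurosporine; AC50 from Hill fit.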

[16] = molecular target: Cytochrome P450 3A4 (Homo sapiens) (UniProt P08684); test: qHTS Assay for Inhibitors and Substrates of Cytochrome P450 3A4 (AID 884); conditions: recombinant CYP3A4, Luciferin-PPXE luminescence; series mostly up to 57.1 µM; note: nearly all actives have a fitted effect of over 50% in size; note: potency is the fitted concentration of half-maximal effect
Chain of Cytochrome P450 3A4 (Homo sapiens) (P08684 whole entry, looked up): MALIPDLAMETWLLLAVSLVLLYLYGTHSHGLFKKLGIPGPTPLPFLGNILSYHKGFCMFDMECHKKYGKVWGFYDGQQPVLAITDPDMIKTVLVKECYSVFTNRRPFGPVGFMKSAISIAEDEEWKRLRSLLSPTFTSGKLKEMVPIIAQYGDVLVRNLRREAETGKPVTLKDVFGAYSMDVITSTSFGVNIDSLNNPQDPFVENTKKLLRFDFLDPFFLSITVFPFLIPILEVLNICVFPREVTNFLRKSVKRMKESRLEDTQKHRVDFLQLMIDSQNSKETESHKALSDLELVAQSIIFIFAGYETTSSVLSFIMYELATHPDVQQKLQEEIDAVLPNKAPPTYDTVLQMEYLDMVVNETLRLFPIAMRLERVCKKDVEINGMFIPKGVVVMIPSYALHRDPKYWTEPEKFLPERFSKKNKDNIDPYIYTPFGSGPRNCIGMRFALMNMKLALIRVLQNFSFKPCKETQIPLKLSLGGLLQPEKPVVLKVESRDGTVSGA
Outline: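 20 nM human CYP3A4 with 25 uM Luciferin-PPXE (at KM) in 200 mM KPO4, preincubated 10 min with compound; NADPH regeneration started a 60 min RT reaction. Luciferin detected by luminescence, normalized to 57 uM ketoconazole as full inhibition.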

[17] = qHTS assay for small molecule agonists of retinoid X receptor alpha signaling (AID 588544); conditions: HEK293T RXRa-UAS-bla, beta-lactamase reporter, 18 h; 530 nm emission
[18] = qHTS assay for small molecule disruptors of the mitochondrial membrane potential - 1 hr assay (AID 651754; calls by dose curve; note: % is set by controls: 0 for no effect and ±100 for the full control effect; nearly all actives have a fitted effect of over 35% in size); conditions: series mostly up to 92.2 µM
Outline: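 HepG2 cells, attached overnight at 37C, were exposed to compound or DMSO vehicle for 1 hr at 37C, 5% CO2, then stained with Mito-MPS dye for 30 min. Red aggregate versus green monomer fluorescence reports membrane potential.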

[19] = qHTS assay for small molecule disruptors of the mitochondrial membrane potential - 5 hr assay (AID 651755; calls by dose curve; note: % is set by controls: 0 for no effect and ±100 for the full control effect; nearly all actives have a fitted effect of over 40% in size); conditions: JC-1-type ratio dye; series mostly up to 92.2 µM
Outline: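 HepG2, 2,000 cells/well, overnight attach; cpd or DMSO 5 hr, 37C/5% CO2; Mito-MPS 30 min 37C; fluor 490/535 + 540/590 nm.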

[20] = molecular target: Peroxisome proliferator-activated receptor alpha (Homo sapiens) (UniProt Q07869); test: qHTS assay for small molecule agonists of the peroxisome proliferator-activated receptor alpha (PPARalpha) signaling pathway (AID 651778); conditions: PathHunter PPARalpha complementation, chemiluminescence, 6 h; stronger effect = higher value; note: % of control where 0% means no effect
Chain of Peroxisome proliferator-activated receptor alpha (Homo sapiens) (Q07869 whole entry, looked up): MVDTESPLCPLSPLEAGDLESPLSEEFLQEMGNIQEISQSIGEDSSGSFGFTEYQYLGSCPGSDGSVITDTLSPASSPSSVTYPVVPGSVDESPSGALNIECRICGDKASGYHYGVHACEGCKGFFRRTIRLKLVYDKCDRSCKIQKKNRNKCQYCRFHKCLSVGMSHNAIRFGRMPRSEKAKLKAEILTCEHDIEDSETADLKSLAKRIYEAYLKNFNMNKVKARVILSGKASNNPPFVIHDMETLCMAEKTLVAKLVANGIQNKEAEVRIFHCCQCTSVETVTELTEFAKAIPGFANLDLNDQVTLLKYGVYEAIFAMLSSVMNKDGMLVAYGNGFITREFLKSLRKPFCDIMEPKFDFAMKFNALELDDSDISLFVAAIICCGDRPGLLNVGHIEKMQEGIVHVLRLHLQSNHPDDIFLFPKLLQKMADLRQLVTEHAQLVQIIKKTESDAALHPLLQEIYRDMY
Outline: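 Chemiluminescence from complemented enzyme reported PPARalpha activation in cells after 6 hr of compound treatment at 37 C. The detection reagent was incubated for 60 min at room temperature, and compounds were scored as agonists.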

c1ccc(-c2ccccc2)cc1
inactive: Potency [1] > 92 µM | Potency [2] > 92 µM | Potency [3] > 92 µM | Potency [4] > 92 µM | Potency [5] > 92 µM | outcome [6] | activity change, negative = cytotoxicity [7] -4.83% | activity change, negative = cytotoxicity [8] -5.05% | Potency [9] | activity change, negative = cytotoxicity [10] 1.72% | outcome [11] | caspase-3 activation [12] 0.52% | outcome [13] | outcome [14] | caspase-3 activation [15] -8.06% | Potency [16] | Potency [18] | Potency [19] | max response [20] -2.7% and -1.05%
-1.55% and -17%: max response [17]

Clc1nc(Cl)nc(Nc2ccccc2Cl)n1
-6.76%: max response [17]
inactive: Potency [1] > 92 µM | Potency [2] > 92 µM | Potency [3] > 92 µM | Potency [4] > 92 µM | Potency [5] > 92 µM | outcome [6] | activity change, negative = cytotoxicity [7] 9.08% | activity change, negative = cytotoxicity [8] -3.86% | Potency [9] | activity change, negative = cytotoxicity [10] -4.26% | outcome [11] | caspase-3 activation [12] 0.489% | outcome [13] | outcome [14] | caspase-3 activation [15] -3.95% | Potency [16] | Potency [18] | Potency [19] | max response [20] 1.31% and 8.11%

Clc1cccc(C(Cl)(Cl)Cl)n1
-9.56% and 6.27%: max response [17]
inactive: Potency [1] > 92 µM | Potency [2] > 92 µM | Potency [3] > 92 µM | Potency [4] > 92 µM | Potency [5] > 92 µM | outcome [6] | activity change, negative = cytotoxicity [7] -3.54% | activity change, negative = cytotoxicity [8] -0.893% | Potency [9] | activity change, negative = cytotoxicity [10] -6.77% | outcome [11] | caspase-3 activation [12] -0.503% | outcome [13] | outcome [14] | caspase-3 activation [15] 4.49% | Potency [18] | Potency [19] | max response [20] -0.105% and 0.0446%

CN=C=S
inactive: Potency [1] > 92 µM | Potency [2] > 92 µM | Potency [3] > 92 µM | Potency [4] > 92 µM | Potency [5] > 92 µM | outcome [6] | activity change, negative = cytotoxicity [7] -7.58% | activity change, negative = cytotoxicity [8] 7.36% | Potency [9] | activity change, negative = cytotoxicity [10] -2.52% | outcome [11] | caspase-3 activation [12] -1.9% | outcome [13] | outcome [14] | caspase-3 activation [15] -3.52% | Potency [16] | Potency [18] | Potency [19] | max response [20] -2.7% and -1.5%
-13.3% and 3.16%: max response [17]

CCC[CH2][Sn]([Cl])([Cl])[Cl]
-13.2% and -14.8%: max response [17]
inactive: Potency [1] > 92 µM | Potency [2] > 92 µM | Potency [3] > 92 µM | Potency [4] > 92 µM | Potency [5] > 92 µM | outcome [6] | activity change, negative = cytotoxicity [7] 12.4% | activity change, negative = cytotoxicity [8] -25.6% | Potency [9] | activity change, negative = cytotoxicity [10] -9.62% | outcome [11] | caspase-3 activation [12] 1.34% | outcome [13] | outcome [14] | caspase-3 activation [15] 6.84% | Potency [16] | Potency [18] | Potency [19] | max response [20] 0.179% and -1.51%

CC(C)c1cc2c(c(O)c1O)[C@]1(C(=O)O)CCCC(C)(C)C1CC2 (stereo not given in full)
active: Potency [16] 0.316 µM

C=C(C)C1CNC(C(=O)O)C1CC(=O)O (stereo not given)
inactive: Potency [16]

ClC(Cl)=C(Cl)Cl
4.54% and -3.27%: max response [17]
inactive: Potency [1] > 92 µM | Potency [2] > 92 µM | Potency [3] > 92 µM | Potency [4] > 92 µM | Potency [5] > 92 µM | outcome [6] | activity change, negative = cytotoxicity [7] -8.38% and -0.61% | activity change, negative = cytotoxicity [8] -22.9% and 3.64% | Potency [9] | activity change, negative = cytotoxicity [10] -15.6% and -5.24% | outcome [11] | caspase-3 activation [12] -0.349% and -0.592% | outcome [13] | outcome [14] | caspase-3 activation [15] 1.99% and -8.12% | Potency [16] | Potency [18] | Potency [19] | max response [20] -0.144% and -2.45%

c1ccc(OP(Oc2ccccc2)Oc2ccccc2)cc1
3.52% and -16.1%: max response [17]
inactive: Potency [1] > 92 µM | Potency [2] > 92 µM | Potency [3] > 92 µM | Potency [4] > 92 µM | Potency [5] > 92 µM | outcome [6] | activity change, negative = cytotoxicity [7] 6.82% | activity change, negative = cytotoxicity [8] 7% | Potency [9] | activity change, negative = cytotoxicity [10] 1.28% | outcome [11] | caspase-3 activation [12] -1.12% | outcome [13] | outcome [14] | caspase-3 activation [15] 1.22% | Potency [16] | Potency [18] | Potency [19] | max response [20] -2.33% and -1.84%

CCCCOCCOP(=O)(OCCOCCCC)OCCOCCCC
-10.8% and -2.33%: max response [17]
inactive: Potency [1] > 92 µM | Potency [2] > 92 µM | Potency [3] > 92 µM | Potency [4] > 92 µM | Potency [5] > 92 µM | outcome [6] | activity change, negative = cytotoxicity [7] -1.66% | activity change, negative = cytotoxicity [8] -4.02% | Potency [9] | activity change, negative = cytotoxicity [10] 5.24% [at 91.7 µM] | outcome [11] | caspase-3 activation [12] 1.12% | outcome [13] | outcome [14] | caspase-3 activation [15] -4.16% [at 91.7 µM] | Potency [18] | Potency [19] | max response [20] 5.47% and -1.69%
